# Assay results as given in the supplement of paper PMC8728848.
# This excerpt belongs to a sample that is enriched for the strongest signals.
# Experiments:
# Experiment in all cases: glycan array binding signal (z-score within array); higher = stronger binding
# Settings in all cases: glycan notation: IUPAC condensed, linker removed
# [1] = molecular target: Fuc(a1-2)Gal(b1-3)[Fuc(a1-4)]GlcNAc(b1-3)[Fuc(a1-3)[Gal(b1-4)]GlcNAc(b1-6)]Gal(b1-4)Glc
# Procedure, shortened: (§1)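 Negative Z-scores can be read as non-binding. The Z-score is calculated within each array and then averaged across arrays of one protein sequence at different concentrations or buffers and across linkers. Arrays, 3228 in all, were curated from the Consortium for Functional Glycomics database and kept only where the protein sequence was available.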
# [2] = molecular target: Fuc(a1-2)Gal(b1-4)[Fuc(a1-3)]GlcNAc(b1-2)[Fuc(a1-2)Gal(b1-4)[Fuc(a1-3)]GlcNAc(b1-4)]Man(a1-3)[Fuc(a1-2)Gal(b1-4)[Fuc(a1-3)]GlcNAc(b1-2)Man(a1-6)]Man(b1-4)GlcNAc(b1-4)GlcNAc
# Procedure, shortened: as §1
# [3] = molecular target: Fuc(a1-2)[Gal(a1-3)]Gal(b1-3)GlcNAc
# Procedure, shortened: as §1
# [4] = molecular target: Fuc(a1-2)[Gal(a1-3)]Gal(b1-4)[Fuc(a1-3)]Glc
# Procedure, shortened: as §1
# [5] = molecular target: Fuc(a1-2)[GalNAc(a1-3)]Gal(b1-3)GlcNAc(b1-2)Man(a1-3)[Fuc(a1-2)[GalNAc(a1-3)]Gal(b1-3)GlcNAc(b1-2)Man(a1-6)]Man(b1-4)GlcNAc(b1-4)GlcNAc
# Procedure, shortened: as §1
# [6] = molecular target: Fuc(a1-2)[GalNAc(a1-3)]Gal(b1-4)GlcNAc(b1-3)GalNAc
# Procedure, shortened: as §1
# [7] = molecular target: Fuc(a1-2)[GalNAc(a1-4)]Gal(b1-4)GlcNAc
# Procedure, shortened: as §1
# [8] = molecular target: Gal(b1-3)GalNAc(b1-4)[Neu5Ac(a2-3)]Gal(b1-4)Glc
# Procedure, shortened: as §1
# [9] = molecular target: Gal(b1-3)GlcNAc(b1-2)Man(a1-3)[Gal(b1-3)GlcNAc(b1-2)Man(a1-6)]Man(b1-4)GlcNAc(b1-4)[Fuc(a1-6)]GlcNAc
# Procedure, shortened: as §1
# [10] = molecular target: Gal(b1-3)GlcNAc(b1-2)Man(a1-3)[GlcNAc(b1-4)][Gal(b1-3)GlcNAc(b1-2)Man(a1-6)]Man(b1-4)GlcNAc(b1-4)GlcNAc
# Procedure, shortened: as §1
# [11] = molecular target: Gal(b1-4)Glc6S
# Procedure, shortened: as §1
# [12] = molecular target: Gal(b1-4)GlcNAc(b1-2)Man(a1-3)[Gal(b1-4)GlcNAc(b1-2)Man(a1-6)]Man(b1-4)GlcNAc(b1-4)[Fuc(a1-6)]GlcNAc
# Procedure, shortened: as §1
# [13] = molecular target: Gal(b1-4)GlcNAc(b1-2)Man(a1-3)[Gal(b1-4)GlcNAc(b1-2)Man(a1-6)][Gal(b1-4)GlcNAc(b1-4)]Man(b1-4)GlcNAc(b1-4)[Fuc(a1-6)]GlcNAc
# Procedure, shortened: as §1
# [14] = molecular target: Gal(b1-4)GlcNAc(b1-3)Gal(b1-3)GalNAc
# Procedure, shortened: as §1
# [15] = molecular target: Gal(b1-4)GlcNAc(b1-3)Gal(b1-4)GlcNAc(b1-2)Man(a1-3)[Gal(b1-4)GlcNAc(b1-3)Gal(b1-4)GlcNAc(b1-2)Man(a1-6)]Man(b1-4)GlcNAc(b1-4)[Fuc(a1-6)]GlcNAc
# Procedure, shortened: as §1
# [16] = molecular target: Gal(b1-4)GlcNAc(b1-3)Gal(b1-4)GlcNAc(b1-3)Gal(b1-4)GlcNAc(b1-2)Man(a1-3)[Gal(b1-4)GlcNAc(b1-3)Gal(b1-4)GlcNAc(b1-3)Gal(b1-4)GlcNAc(b1-2)Man(a1-6)]Man(b1-4)GlcNAc(b1-4)[Fuc(a1-6)]GlcNAc
# Procedure, shortened: as §1
# [17] = molecular target: Gal(b1-4)GlcNAc(b1-3)Gal(b1-4)GlcNAc(b1-3)Gal(b1-4)GlcNAc(b1-3)Gal(b1-4)GlcNAc(b1-2)Man(a1-3)[Gal(b1-4)GlcNAc(b1-3)Gal(b1-4)GlcNAc(b1-3)Gal(b1-4)GlcNAc(b1-3)Gal(b1-4)GlcNAc(b1-2)Man(a1-6)]Man(b1-4)GlcNAc(b1-4)[Fuc(a1-6)]GlcNAc
# Procedure, shortened: as §1
# [18] = molecular target: Gal(b1-4)GlcNAc(b1-3)Gal(b1-4)GlcNAc(b1-3)Gal(b1-4)GlcNAc(b1-3)Gal(b1-4)GlcNAc(b1-3)Gal(b1-4)GlcNAc(b1-2)Man(a1-3)[Gal(b1-4)GlcNAc(b1-3)Gal(b1-4)GlcNAc(b1-3)Gal(b1-4)GlcNAc(b1-3)Gal(b1-4)GlcNAc(b1-3)Gal(b1-4)GlcNAc(b1-2)Man(a1-6)]Man(b1-4)GlcNAc(b1-4)[Fuc(a1-6)]GlcNAc
# Procedure, shortened: as §1
# [19] = molecular target: Gal(b1-4)GlcNAc(b1-3)Gal(b1-4)GlcNAc(b1-6)[Gal(b1-3)]GalNAc
# Procedure, shortened: as §1
# [20] = molecular target: Gal3S(b1-4)GlcNAc
# Procedure, shortened: as §1
# [21] = molecular target: Gal6S(b1-3)GlcNAc6S
# Procedure, shortened: as §1
# [22] = molecular target: GalNAc(b1-3)Gal(a1-6)Gal(b1-4)Glc
# Procedure, shortened: as §1
# [23] = molecular target: GalNAc(b1-4)Gal(b1-4)Glc
# Procedure, shortened: as §1
# [24] = molecular target: GalNAc(b1-6)GalNAc
# Procedure, shortened: as §1
# [25] = molecular target: GlcA(b1-6)Gal
# Procedure, shortened: as §1
# [26] = molecular target: GlcNAc(a1-4)Gal(b1-4)GlcNAc(b1-3)Gal(b1-4)[Fuc(a1-3)]GlcNAc(b1-3)Gal(b1-4)[Fuc(a1-3)]GlcNAc
# Procedure, shortened: as §1
# [27] = molecular target: GlcNAc(b1-2)[GlcNAc(b1-4)]Man(a1-3)[GlcNAc(b1-2)Man(a1-6)]Man(b1-4)GlcNAc(b1-4)GlcNAc
# Procedure, shortened: as §1
# [28] = molecular target: GlcNAc(b1-2)[GlcNAc(b1-6)]Man(a1-6)[GlcNAc(b1-2)Man(a1-3)]Man(b1-4)GlcNAc(b1-4)[Fuc(a1-6)]GlcNAc
# Procedure, shortened: as §1
# [29] = molecular target: GlcNAc(b1-3)Fuc
# Procedure, shortened: as §1
# [30] = molecular target: GlcNAc(b1-3)Gal(b1-4)Glc
# Procedure, shortened: as §1
# [31] = molecular target: GlcNAc(b1-3)Gal(b1-4)GlcNAc(b1-2)Man(a1-3)[GlcNAc(b1-3)Gal(b1-4)GlcNAc(b1-2)Man(a1-6)]Man(b1-4)GlcNAc(b1-4)[Fuc(a1-6)]GlcNAc
# Procedure, shortened: as §1
# [32] = molecular target: GlcNAc(b1-3)Gal(b1-4)GlcNAc(b1-3)Gal(b1-4)GlcNAc(b1-2)Man(a1-3)[GlcNAc(b1-3)Gal(b1-4)GlcNAc(b1-3)Gal(b1-4)GlcNAc(b1-2)Man(a1-6)]Man(b1-4)GlcNAc(b1-4)[Fuc(a1-6)]GlcNAc
# Procedure, shortened: as §1
# [33] = molecular target: GlcNAc(b1-3)Gal(b1-4)GlcNAc(b1-3)Gal(b1-4)GlcNAc(b1-3)Gal(b1-4)GlcNAc(b1-2)Man(a1-3)[GlcNAc(b1-3)Gal(b1-4)GlcNAc(b1-3)Gal(b1-4)GlcNAc(b1-3)Gal(b1-4)GlcNAc(b1-2)Man(a1-6)]Man(b1-4)GlcNAc(b1-4)[Fuc(a1-6)]GlcNAc
# Procedure, shortened: as §1
# [34] = molecular target: GlcNAc(b1-3)Gal(b1-4)GlcNAc(b1-3)Gal(b1-4)GlcNAc(b1-3)Gal(b1-4)GlcNAc(b1-2)[GlcNAc(b1-3)Gal(b1-4)GlcNAc(b1-3)Gal(b1-4)GlcNAc(b1-3)Gal(b1-4)GlcNAc(b1-6)]Man(a1-6)[GlcNAc(b1-3)Gal(b1-4)GlcNAc(b1-3)Gal(b1-4)GlcNAc(b1-3)Gal(b1-4)GlcNAc(b1-2)Man(a1-3)]Man(b1-4)GlcNAc(b1-4)[Fuc(a1-6)]GlcNAc
# Procedure, shortened: as §1
# [35] = molecular target: GlcNAc(b1-3)Gal(b1-4)GlcNAc(b1-6)[Gal(b1-3)]GalNAc
# Procedure, shortened: as §1
# [36] = molecular target: GlcNAc(b1-4)GlcNAc(b1-4)GlcNAc(b1-4)GlcNAc(b1-4)GlcNAc(b1-4)GlcNAc
# Procedure, shortened: as §1
# [37] = molecular target: GlcNAc(b1-4)[GlcNAc(b1-6)]GalNAc
# Procedure, shortened: as §1
# [38] = molecular target: Man(a1-2)Man(a1-2)Man(a1-6)[Man(a1-3)]Man
# Procedure, shortened: as §1
# [39] = molecular target: Man(a1-3)[Man(a1-6)]Man(b1-4)GlcNAc(b1-4)[Fuc(a1-6)]GlcNAc
# Procedure, shortened: as §1
# [40] = molecular target: Man(a1-6)Man
# Procedure, shortened: as §1
# [41] = molecular target: Neu5Ac(a2-3)Gal(b1-3)GlcNAc(b1-3)Gal(b1-3)GlcNAc
# Procedure, shortened: as §1
# [42] = molecular target: Neu5Ac(a2-3)GalNAc
# Procedure, shortened: as §1
# [43] = molecular target: Neu5Ac(a2-6)Gal(b1-4)GlcNAc(b1-2)Man(a1-3)Man(b1-4)GlcNAc(b1-4)GlcNAc
# Procedure, shortened: as §1
# [44] = molecular target: Neu5Ac(a2-6)Gal(b1-4)GlcNAc(b1-2)Man(a1-3)[Man(a1-6)]Man(b1-4)GlcNAc(b1-4)GlcNAc
# Procedure, shortened: as §1
# [45] = molecular target: Neu5Ac(a2-6)Gal(b1-4)GlcNAc(b1-2)Man(a1-3)[Neu5Ac(a2-6)Gal(b1-4)GlcNAc(b1-2)Man(a1-6)]Man(b1-4)GlcNAc(b1-4)[Fuc(a1-6)]GlcNAc
# Procedure, shortened: as §1
# [46] = molecular target: Neu5Ac(a2-6)Gal(b1-4)GlcNAc(b1-3)Gal(b1-4)GlcNAc(b1-6)[Gal(b1-3)]GalNAc
# Procedure, shortened: as §1
binder,measurement,setting,value
"HML-Native (Hypnea musciformis), P84871 (protein) QKFCTLDIAPVCCQIVIGGGMYTAGNACMCEGFVSGVGRCENPKECPCTREAQIPSCCSSRWGLVSVTGKCACDCLGGTVAFPEPCPSPY",glycan array binding signal (z-score),[1],-0.188
same,glycan array binding signal (z-score),[2],-0.059
same,glycan array binding signal (z-score),[3],-0.211
same,glycan array binding signal (z-score),[4],-0.283
same,glycan array binding signal (z-score),[5],-0.093
same,glycan array binding signal (z-score),[6],-0.302
same,glycan array binding signal (z-score),[7],-0.162
same,glycan array binding signal (z-score),[8],-0.318
same,glycan array binding signal (z-score),[9],5.16
same,glycan array binding signal (z-score),[10],-0.276
same,glycan array binding signal (z-score),[11],-0.313
same,glycan array binding signal (z-score),[12],5.65
same,glycan array binding signal (z-score),[13],1.48
same,glycan array binding signal (z-score),[14],-0.238
same,glycan array binding signal (z-score),[15],5.52
same,glycan array binding signal (z-score),[16],4.93
same,glycan array binding signal (z-score),[17],4.9
same,glycan array binding signal (z-score),[18],4.8
same,glycan array binding signal (z-score),[19],-0.192
same,glycan array binding signal (z-score),[20],-0.233
same,glycan array binding signal (z-score),[21],-0.323
same,glycan array binding signal (z-score),[22],-0.345
same,glycan array binding signal (z-score),[23],-0.252
same,glycan array binding signal (z-score),[24],-0.284
same,glycan array binding signal (z-score),[25],-0.241
same,glycan array binding signal (z-score),[26],0.641
same,glycan array binding signal (z-score),[27],-0.307
same,glycan array binding signal (z-score),[28],4.99
same,glycan array binding signal (z-score),[29],-0.11
same,glycan array binding signal (z-score),[30],-0.205
same,glycan array binding signal (z-score),[31],5.62
same,glycan array binding signal (z-score),[32],5.5
same,glycan array binding signal (z-score),[33],5.16
same,glycan array binding signal (z-score),[34],1.38
same,glycan array binding signal (z-score),[35],-0.272
same,glycan array binding signal (z-score),[36],-0.197
same,glycan array binding signal (z-score),[37],-0.239
same,glycan array binding signal (z-score),[38],-0.005
same,glycan array binding signal (z-score),[39],5.72
same,glycan array binding signal (z-score),[40],-0.3
same,glycan array binding signal (z-score),[41],-0.295
same,glycan array binding signal (z-score),[42],-0.258
same,glycan array binding signal (z-score),[43],-0.157
same,glycan array binding signal (z-score),[44],-0.166
same,glycan array binding signal (z-score),[45],5.65
same,glycan array binding signal (z-score),[46],-0.205
